Mot1-301 SUMO – blocks SUMOylation pathway, rescuing yeast Mot1-301 growth | growth rescue, % at 18.8 µM | 320,000 tested, 1% active | S. cerevisiae Mot1-301 growth rescue, ATP luminescence, 38.5C; percent above DMSO median, 100 means doubled;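 active = every valid replicate shows activation above 250% relative to neutral control wells; inactive = the rest, any valid replicate at or below 250%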
PKA-R2B act – activates the human PKA-R2B holoenzyme complex; P22694+P31323; PKA-R2B holoenzyme dissociation, Cy5-IP20 fluorescence polarization; R2B truncated from residue 108, S112A mutant; 0% DMSO only, 100% 113 µM cGMP; activation, % at 11.4 µM; 340,000 tested, 0.079% active;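 active = activation above a cutoff set at the mean over all compounds plus 3 SD, cut at about 18% in these data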;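 also: higher means more holoenzyme dissociation and a rise in polarization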
Target sequence (P31323 whole entry, looked up, other chains not shown, the tested form may be a part): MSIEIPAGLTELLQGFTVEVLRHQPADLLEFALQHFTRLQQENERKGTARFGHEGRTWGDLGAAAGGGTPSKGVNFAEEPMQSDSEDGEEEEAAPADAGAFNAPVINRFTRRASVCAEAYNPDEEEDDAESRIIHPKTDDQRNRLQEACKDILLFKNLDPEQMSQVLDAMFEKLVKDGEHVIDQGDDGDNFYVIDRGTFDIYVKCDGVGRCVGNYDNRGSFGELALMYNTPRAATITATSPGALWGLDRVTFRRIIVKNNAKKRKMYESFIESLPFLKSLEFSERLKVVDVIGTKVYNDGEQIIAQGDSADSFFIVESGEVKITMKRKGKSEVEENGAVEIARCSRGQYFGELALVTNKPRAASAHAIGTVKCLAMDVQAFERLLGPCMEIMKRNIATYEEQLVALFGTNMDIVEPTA
MsrA inh – inhibitors of bovine MsrA. purified bovine MsrA, absorbance read-out. 360,000 tested, 0.75% active. inhibition, % at 15.5 µM. AID 651718
PKA-R1A act – activators of PKA-R1A complex; P00514+P68181; activation, % at 11.4 µM; PKA-R1A dissociation, Cy5-IP20 fluorescence polarization; scaled: DMSO 0%, 113 µM cGMP 100%; 340,000 tested, 0.083% active;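 active = percent activation above the mean of all tested compounds plus 3 SD, cut at about 19% in these data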;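 also: higher means more PKAc released from R1A so a rise in polarization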
MsrA act – activators of bovine methionine sulfoxide reductase A | purified bovine MsrA, absorbance read-out | activation, % at 10.6 µM | 360,000 tested, 0.3% active | AID 602163; in the data active = activation above about 7.5%
MsrA inh confirm – bovine MsrA inhibition, confirmed. 2,300 tested, 41% active. purified bovine MsrA, absorbance read-out. shares compounds with MsrA inh. inhibition, % at 15.5 µM;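 also: coupled to thioredoxin reductase with NADPH and selenocystamine and DMSO as substrate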
Numbers stand for hits; n = inactive; x = not tested or not shown. This is a sample that favours compounds with a hit; in the whole collection about 2% have one here. Rule as the data show it, unless noted: active = inhibition above about 4.5%; inactive = the rest.

SMILES	Mot1-301 SUMO	PKA-R2B act	MsrA inh	PKA-R1A act	MsrA act	MsrA inh confirm
COc1ccc(N/N=C(\C=N\O)C(=O)c2ccc(OC)cc2)cc1	n	n	10.7	n	n	5.0
O=c1[nH]c(=S)[nH]cc1Oc1ccc(Br)cc1Br	x	n	n	n	n	x
O=C(O)C(Cc1ccccc1)N1C(=O)c2cccc3cccc(c23)C1=O (stereo not given)	n	n	n	n	n	x
Cc1ccc(S(=O)(=O)N/N=C/c2cc(Br)ccc2O)cc1	n	n	4.9	n	n	n
COC(=O)c1c(NC(C)=O)sc2c1CCCC2	n	n	n	n	n	x
CCCCCOC(=O)C(C)c1c(C)[nH]c(=S)[nH]c1=O (stereo not given)	n	n	13	n	n	8.8
CCc1n[nH]c(=S)n1/N=C/c1cc(Br)c(OC)cc1OC	n	n	16	n	n	10
O=C(NCC1CCN(C(=O)C(=O)c2cc3ccccc3o2)CC1)c1cccnc1	x	x	n	x	x	x
O=C(N/N=C/c1sc(=O)n(-c2ccccc2)c1Cl)c1ccncc1	n	n	7.5	n	n	4.8
O=C(CC1S/C(=N/N=C/c2ccco2)NC1=O)Nc1ccccc1 (stereo not given)	n	n	5.3	n	n	5.3
COC(=O)[C@]12C[C@H](CC(=O)N3CCN(C(=O)C4CC4)CC3)C(=O)N(Cc3ccccc3)C1=C[C@H](C(C)(C)C)O[C@@H]2C	x	x	n	x	x	x
CCCCS(=O)(=O)N1CCCc2nc(-c3ccc(Br)cc3)ccc21	x	x	n	x	x	x
COc1cc(SC)ccc1C(=O)N1CCN(c2ccccc2)CC1	n	x	n	x	n	x
COc1ccc2cc(-c3nc4ccccc4n3C)c(=O)oc2c1	n	n	4.9	n	n	n
COC(=O)c1ccccc1NC(=S)NC(=O)C1CC1	n	n	12	n	n	11
O=C(CN1C(=O)NC2(CCCC2)C1=O)Nc1nc2ccccc2s1	n	n	n	n	n	x
Cc1ccc(NC(=O)CN2C(=O)NC(C)(C3CC3)C2=O)c(C)c1 (stereo not given)	n	n	n	n	n	x
NC1=NC(=O)/C(=C/c2ccsc2)S1	n	n	5.7	n	n	n
CCCCOCC1CN(CCCC)S(=O)(=O)c2c(Oc3ccc(SC)c(C)c3)cccc2O1 (stereo not given)	x	x	n	x	x	x
CCc1cc2c(=O)c(-c3nc4ccccc4n3C)c(C)oc2c(CN2CCN(CCO)CC2)c1O	n	n	5.2	n	n	n
O=C(/C=C/c1ccco1)Nc1cc(Cl)ccc1C(=O)O	n	n	6.8	n	n	5.2
Cc1nc(/C=[N+](\[O-])C(C)(C)/C=N/O)n(O)c1C	n	n	6.7	n	n	4.6
CNC(=O)Nc1cccc(C(F)(F)F)c1	n	n	n	n	n	x
O=C(O)c1cc(-c2ccc(/C=N/N3C(=O)C4C5C=CC(CC5)C4C3=O)o2)ccc1Cl (stereo not given)	n	n	7.4	n	n	5.8
Cc1cc(C(=O)N/N=C/C=C/c2ccccc2)n[nH]1	n	n	5.8	n	n	5.1
SMILES	Mot1-301 SUMO	PKA-R2B act	MsrA inh	PKA-R1A act	MsrA act	MsrA inh confirm
Oc1[nH]c2ccccc2c1C=Nc1ccccc1	n	n	5.1	n	n	n
CCCN(C(=O)CCc1cn(CCC)c2ccccc12)c1ccc(N(C)c2ccccn2)cc1	x	x	n	x	x	x
CCCc1cc(=O)oc2cc(C)cc(OCC(=O)O)c12	n	n	n	n	n	x
Cc1cc(C)cc(N2CN=c3s/c(=C\c4ccco4)c(=O)n3C2)c1	n	n	n	n	n	x
C=CCNc1ccc2c(c1)OC[C@H](CC(C)C)NS2(=O)=O	x	x	n	x	x	x
COc1cc(/C=C/c2nc3ccccc3c(=O)[nH]2)ccc1O	x	n	7.0	n	n	n
C[C@H](CO)N1C[C@H](C)[C@@H](CN(C)C(=O)Nc2ccc3c(c2)OCCO3)OCc2cn(nn2)CCCC1=O	x	x	n	x	x	x
N#C/C(=C\c1ccc(-c2cccc(C(F)(F)F)c2)o1)C(=O)Nn1cnnc1	n	n	4.8	n	n	n
CC[C@H](C)[C@H]1CNC(=O)C(=O)N1CC1CCN(CC(C)C)CC1	x	x	n	x	x	x
CC1=C(C)CS(=O)N(S(=O)(=O)c2ccccc2)C1 (stereo not given)	n	n	n	n	n	x
NC(=O)c1ccsc1NC(=O)COC(=O)/C=C/c1ccccc1[N+](=O)[O-]	n	n	11	n	n	9.4
Cc1cccc(NC(=O)C23CCC(C)(C(=O)O2)C3(C)C)c1 (stereo not given)	n	n	n	n	n	x
CCN(C(=O)CCS(=O)(=O)c1ccc(Br)cc1)c1ccc2c(c1)OCO2	n	n	14.2	n	n	7.3
CCCCS(=O)(=O)N1CCCc2nc(-c3ccccc3)ccc21	x	x	n	x	x	x
CC(=O)c1ccc(N2CCN(C(=O)C3CCCN(S(=O)(=O)c4cnc[nH]4)C3)CC2)cc1 (stereo not given)	n	n	5.1	n	n	n
O=C(N=Nc1c(O)[nH]c2ccccc12)c1ccc(CN2CCOCC2)cc1	n	n	6.1	n	n	n
O=C(N=Nc1c(O)[nH]c2ccccc12)c1ccco1	n	n	6.8	n	n	5.0
COc1ccc(/C=C2\SC(N)=NC2=O)cc1	n	n	4.8	n	n	5.0
COc1ccc(C/C(N)=N/n2cnnc2)cc1	n	n	n	n	n	x
COc1ccc(N(CC(=O)O)S(=O)(=O)c2c(C)n[nH]c2C)cc1	n	n	n	n	n	x
COc1ccc(/C=N/NC(=O)c2ccc(CN3c4cccc5cccc(c45)S3(=O)=O)cc2)cc1	n	n	5.0	n	n	5.2
CCOC(=O)C1=CCC(c2ccc(N(CC)CC)cc2)N(S(=O)(=O)c2ccc(C)cc2)C1c1ccc([N+](=O)[O-])cc1 (stereo not given)	x	x	n	x	x	x
CC(C)[C@@H](C)/C=C/[C@@H](C)[C@H]1CC[C@@H]2[C@]1(C)CCC1[C@]23C=C[C@]2(C[C@@H](O)CC[C@]12C)N(c1ccc(Br)cn1)O3 (stereo not given in full)	x	x	n	x	x	x
Cc1cc(-c2cc(NC(=O)Cc3c[nH]c4ccccc34)ccc2Nc2cccnc2)ccc1F	x	x	n	x	x	x
O=C(O)c1cccc(Cn2c(Cl)c(/C=N/NC(=O)c3ccco3)sc2=O)c1	n	n	7.0	n	n	7.4
SMILES	Mot1-301 SUMO	PKA-R2B act	MsrA inh	PKA-R1A act	MsrA act	MsrA inh confirm
Cc1ccc(C)c(Nc2c([N+](=O)[O-])cc(C(=O)N3CC(=O)Nc4ccccc43)cc2[N+](=O)[O-])c1	n	n	12	n	n	9.9
Cc1c(C(=O)N/N=C/c2ccc(N3CCOCC3)cc2)nc2ccccn12	n	n	5.7	n	n	5.8
O=C(CN1C(=O)S/C(=C\c2cccs2)C1=O)Nc1ccc(C(=O)O)c(O)c1	n	n	5.3	n	n	6.0
CC1(C(=O)NC2CCCCCC2)CCN1C(=O)Cc1ccc(-c2ccccc2)cc1 (stereo not given)	x	x	n	x	n	x
Cc1cccc(Nc2c([N+](=O)[O-])cc(C(=O)N3CC(=O)Nc4ccccc43)cc2[N+](=O)[O-])c1	x	n	4.7	n	n	n
CCCc1cc(=O)oc2cc(C)cc(OCC(=O)N3C[C@H]4C[C@@H](C3)c3cccc(=O)n3C4)c12	x	x	n	x	n	x
COC(=O)[C@]12C[C@H](CC(=O)NCC3CCCCC3)C(=O)N(Cc3ccc4c(c3)OCO4)C1=C[C@H](C(C)(C)C)O[C@@H]2C	x	x	n	x	x	x

Compound activity (PubChem)
